Screening results: PubChem BioAssay, several laboratories
This is a sample that favours compounds with a hit; in the whole collection about 3% have one here.
KKLEB tox: reduces viability of KKLEB cystic fibrosis airway cells; AID 602141; 0.36% of 360,000 active; activity change (cytotoxicity), % at 5 µM; KKLEB CF airway cells viability, ATPlite luminescence, overnight; active compounds read low; cells stimulated with P. aeruginosa culture filtrate;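 active = corrected activity change at or below -50% at 5 µM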
TRPM1 prom inh: reduces MITF-dependent TRPM1 promoter luciferase signal; 0.83% of 330,000 active; AID 488899; SK-MEL-5 TRPM1 promoter luciferase, 24 h; inhibition, % at 12.5 µM;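 active = mean inhibition across replicates of 60% or more, whatever share of single replicates reaches that level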
Peg3 prom inh: inhibitors of Peg3 promoter; AID 588405; 1.7% of 360,000 active; inhibition, % at 20 µM; HeLa PEG-Prom luciferase reporter, luminescence, overnight;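 active = inhibition of at least 50% at 20 µM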
CF NFkB block: cystic fibrosis NF-kB activation inhibition | KKLEB NF-kB-GFP reporter, PAF-induced, GFP fluorescence overnight | inhibition, % at 5 µM | 0.86% of 360,000 active | AID 588850;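 active = at least 50% inhibition at 5 µM, scaled per plate between neutral and stimulator controls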;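 also: PAF is a Pseudomonas aeruginosa culture filtrate used as stimulus; plate controls were PAF-stimulated DMSO wells for no effect and unstimulated DMSO wells for full effect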
HIF-2a inh: HIF-2a inhibition; 786-0 RCC cells HIF-2a reporter, luciferase luminescence, overnight; inhibition, % at 18.8 µM; 0.72% of 360,000 active;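 active = inhibition of the luminescence signal of 40% or more relative to plate controls, in a single-dose primary screen at 18.75 µM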
ABHD5 PLIN5 PPI: ABHD5-PLIN5 protein interaction inhibition; Split G. princeps luciferase complementation, luminescence, 4 h; inhibition, % at 4 µM; 0.78% of 360,000 active;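 active = inhibition above the mean inhibition across every tested compound plus 3 SD, cut at about 22% in these data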;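 also: 0% = DMSO only wells and the 100% control is not disclosed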
Target sequence (Q00G26 whole entry, looked up): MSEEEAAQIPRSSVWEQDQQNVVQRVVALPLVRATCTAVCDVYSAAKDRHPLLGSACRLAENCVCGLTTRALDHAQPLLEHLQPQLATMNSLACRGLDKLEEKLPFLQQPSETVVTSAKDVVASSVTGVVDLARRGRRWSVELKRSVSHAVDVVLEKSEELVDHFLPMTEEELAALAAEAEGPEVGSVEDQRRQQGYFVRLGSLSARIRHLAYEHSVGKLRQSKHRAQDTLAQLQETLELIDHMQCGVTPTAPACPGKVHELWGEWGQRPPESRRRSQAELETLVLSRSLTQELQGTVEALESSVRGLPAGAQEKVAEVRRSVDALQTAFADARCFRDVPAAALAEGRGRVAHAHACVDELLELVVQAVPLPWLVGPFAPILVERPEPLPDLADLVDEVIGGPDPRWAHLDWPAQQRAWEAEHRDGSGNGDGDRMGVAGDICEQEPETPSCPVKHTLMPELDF
Target sequence (Q8WTS1 whole entry, looked up): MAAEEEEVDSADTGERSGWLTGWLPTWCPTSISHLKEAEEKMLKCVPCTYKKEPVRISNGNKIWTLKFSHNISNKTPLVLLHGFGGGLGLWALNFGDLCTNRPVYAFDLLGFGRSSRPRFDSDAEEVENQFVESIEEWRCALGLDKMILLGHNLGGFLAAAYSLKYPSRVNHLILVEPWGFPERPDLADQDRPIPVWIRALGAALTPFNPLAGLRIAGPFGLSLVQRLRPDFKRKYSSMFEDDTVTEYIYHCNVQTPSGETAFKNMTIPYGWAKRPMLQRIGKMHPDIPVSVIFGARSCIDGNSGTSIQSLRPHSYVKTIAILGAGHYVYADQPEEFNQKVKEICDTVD
* marks the source's active call; other numbers are inactive results.

What do the screens show for `CCC1Nc2ncnc(N3CCc4ccccc4C3)c2N(Cc2ccc(Cl)cc2)C1=O` (stereo unspecified)?
KKLEB tox: -10; TRPM1 prom inh: 12; Peg3 prom inh: 48; CF NFkB block: 40; HIF-2a inh: 24; ABHD5 PLIN5 PPI: 1

How did O=C(N/N=C/c1ccccn1)c1cc(-c2ccccc2)nc2ccccc12 do in these assays?
KKLEB tox: -6; Peg3 prom inh: 66*; CF NFkB block: 3; HIF-2a inh: 8; ABHD5 PLIN5 PPI: -2

How did O=C(CC(Nc1ccccc1)C(=O)O)c1ccccc1 (stereo unspecified) do in these assays?
KKLEB tox: -2; TRPM1 prom inh: -104; Peg3 prom inh: -202; CF NFkB block: -4; HIF-2a inh: -222; ABHD5 PLIN5 PPI: 23*

Results for COc1ccc2nc(C)cc(Nc3ccc(N4CCOCC4)cc3)c2c1 ?
KKLEB tox: -10; TRPM1 prom inh: -2; Peg3 prom inh: 29; CF NFkB block: -40; HIF-2a inh: 30; ABHD5 PLIN5 PPI: 3

What do the screens show for `O=C1CC(c2ccc(O)c(O)c2)Oc2c1ccc(O)c2O` (stereo unspecified)?
KKLEB tox: -16; TRPM1 prom inh: -8; Peg3 prom inh: -21; CF NFkB block: 12; HIF-2a inh: 13; ABHD5 PLIN5 PPI: 8

How did O=C(Cc1ccc(Cl)cc1)Nc1ccc(-c2nnc(-c3ccco3)o2)cc1 do in these assays?
KKLEB tox: -6; TRPM1 prom inh: -11; Peg3 prom inh: 1; CF NFkB block: -14; HIF-2a inh: -39; ABHD5 PLIN5 PPI: -4

How did CCN(CC)CCNC(=O)CCc1c(C)nc2c(c(C)nn2-c2ccc(C)cc2)c1C do in these assays?
KKLEB tox: -11; TRPM1 prom inh: 2; Peg3 prom inh: 73*; CF NFkB block: 17; HIF-2a inh: 28; ABHD5 PLIN5 PPI: -3

How did COCCCNC(=O)C[C@@H]1C[C@@]2(C(=O)OC)CCCCC=C2N(Cc2ccc(Cl)cc2Cl)C1=O do in these assays?
HIF-2a inh: 6; ABHD5 PLIN5 PPI: 2

What do the screens show for `COc1cc(OC)c(OC)cc1/C=N/Nc1ncnc2c1[nH]c1ccccc12`?
KKLEB tox: -29; TRPM1 prom inh: -9; Peg3 prom inh: 89*; CF NFkB block: 30; HIF-2a inh: 5; ABHD5 PLIN5 PPI: -12

How did COc1ccc(C2c3c(ncn(CCN4CCOCC4)c3=N)Oc3ccc4ccccc4c32)cc1OC (stereo unspecified) do in these assays?
KKLEB tox: -24; TRPM1 prom inh: 5; Peg3 prom inh: 78*; CF NFkB block: 15; HIF-2a inh: -16; ABHD5 PLIN5 PPI: 12

How did COc1ccc(S(=O)(=O)N(C)C[C@@H]2Oc3cc(Br)ccc3S(=O)(=O)N([C@H](C)CO)C[C@@H]2C)cc1 do in these assays?
KKLEB tox: 9; Peg3 prom inh: 54*; CF NFkB block: -20; HIF-2a inh: -7; ABHD5 PLIN5 PPI: 14

What do the screens show for `COc1ccc(CC(=O)OCCc2cc3cc(OC)c(OC)cc3c(=O)o2)cc1`?
KKLEB tox: 17; TRPM1 prom inh: 2; Peg3 prom inh: 22; CF NFkB block: -8; HIF-2a inh: 7; ABHD5 PLIN5 PPI: 13

What do the screens show for `Cc1cc(N/N=C\c2ccccc2)nc(-c2ccccc2O)n1`?
KKLEB tox: -27; TRPM1 prom inh: -6; Peg3 prom inh: -97; CF NFkB block: -25; HIF-2a inh: -166; ABHD5 PLIN5 PPI: -12

Results for Oc1ccc(N=Nc2n[nH]c(-c3ccc(Br)cc3)n2)cc1 ?
KKLEB tox: 33; TRPM1 prom inh: -10; Peg3 prom inh: 86*; CF NFkB block: -13; HIF-2a inh: -95; ABHD5 PLIN5 PPI: 3

What do the screens show for `O=C(O)/C=C/c1cccc(OCc2ccccc2)c1`?
KKLEB tox: -11; TRPM1 prom inh: -5; Peg3 prom inh: -22; CF NFkB block: 11; HIF-2a inh: 24; ABHD5 PLIN5 PPI: -8

What do the screens show for `CCOC(=O)/C(C#N)=C/c1cccc(C)c1`?
KKLEB tox: -6; TRPM1 prom inh: 3; Peg3 prom inh: 73*; CF NFkB block: -6; HIF-2a inh: 11; ABHD5 PLIN5 PPI: 2

What do the screens show for `CC(C)NC(=O)c1ccc2sc([C@@H]3O[C@H](CO)[C@H](O)[C@H](O)[C@H]3O)nc2c1`?
KKLEB tox: 4; Peg3 prom inh: 5; CF NFkB block: -5; HIF-2a inh: 7; ABHD5 PLIN5 PPI: 0

Results for CCCCn1c(SCC(=O)Nc2sc3c(c2C(N)=O)CCC3)nnc1-c1ccccc1 ?
KKLEB tox: 1; TRPM1 prom inh: 5; Peg3 prom inh: 35; CF NFkB block: 12; HIF-2a inh: 31; ABHD5 PLIN5 PPI: 22*

Results for C[C@@H]1O[C@@H](O[C@H]2[C@H](Oc3cc(O)c4c(c3)OC(c3ccc(O)cc3)CC4=O)O[C@H](CO)[C@@H](O)[C@@H]2O)[C@H](O)[C@H](O)[C@H]1O (stereo partly specified) ?
KKLEB tox: -54*; TRPM1 prom inh: -4; Peg3 prom inh: -2; CF NFkB block: -6; HIF-2a inh: 1; ABHD5 PLIN5 PPI: 2

Results for O=C(COC(=O)/C=C/c1cccc(F)c1)NC(=O)NC1CCCC1 ?
KKLEB tox: 8; TRPM1 prom inh: 14; Peg3 prom inh: -1; CF NFkB block: 7; HIF-2a inh: 0; ABHD5 PLIN5 PPI: 2

How did O=c1[nH]c(=S)[nH]c2c1C(c1ccc(F)cc1)OC(CCOCc1ccccc1)C2 (stereo unspecified) do in these assays?
KKLEB tox: 2; Peg3 prom inh: -8; CF NFkB block: -16; HIF-2a inh: 15; ABHD5 PLIN5 PPI: -9

Results for Cc1ccc(O)c(Nc2c3ccccc3nc3ccccc23)c1 ?
KKLEB tox: -10; TRPM1 prom inh: -1; Peg3 prom inh: 61*; CF NFkB block: -25; HIF-2a inh: 10; ABHD5 PLIN5 PPI: 1

Results for COc1c2c(c(OC)c3ccccc13)[C@]1(OC2)O[C@H](CCO)C[C@H](O)[C@H]1O ?
KKLEB tox: -15; Peg3 prom inh: 11; CF NFkB block: -19; HIF-2a inh: 6; ABHD5 PLIN5 PPI: 1

Results for c1ccc(COc2ccccc2CNC23CC4CC(CC(C4)C2)C3)cc1 ?
KKLEB tox: -12; TRPM1 prom inh: 7; Peg3 prom inh: 75*; CF NFkB block: 19; HIF-2a inh: 13; ABHD5 PLIN5 PPI: 5

How did Cc1ccc(C(=O)Nc2ccc(C(=O)O)cc2)cc1S(=O)(=O)NCc1ccccc1 do in these assays?
KKLEB tox: 0; TRPM1 prom inh: -15; Peg3 prom inh: 4; CF NFkB block: 12; HIF-2a inh: 14; ABHD5 PLIN5 PPI: 3

What do the screens show for `COC(=O)/C=C\C(C#N)(C#N)N=Cc1ccc(OC)cc1`?
KKLEB tox: -13; TRPM1 prom inh: 3; Peg3 prom inh: 105*; CF NFkB block: 9; HIF-2a inh: -12; ABHD5 PLIN5 PPI: 8
